The values below come from ChEMBL document CHEMBL4513216, “Probing the Open Global Health Chemical Diversity Library for Multistage-Active Starting Points for Next-Generation Antimalarials” (ACS Infect Dis, 2020).

Hit rate of the full screen: of about 65,000 compounds, about 2,100 (3.2%) showed an effect of 50% or more. The median lay at about -52%. Shown is part of a subset that was picked to be rich in strong results.

For this test, the system named is Plasmodium falciparum. The test can be described thus: Screen against P. falciparum Asexual Blood Stage (ABS), at 5uM. The following applies: tested at 5 uM. The format is functional, Dd2.
With `COc1cc(CN2CCCC(Nc3cccc(F)c3)C2)cc(Cl)c1O` (stereo unspecified), the INHIBITION is reported as 91.7%.
The value for `Cc1ccccc1CC(=O)N1C[C@@H]2CC[C@H]1CN(Cc1cccnc1)C2` was -11.4%; that for `CNC(C)Cc1ccccc1Sc1ccc(O)cc1` (stereo unspecified) was 88.2%.
In the case of `c1ccc(COC[C@H]2CCC[C@@]23CNCCO3)nc1`, the INHIBITION is 44.1%.
For the compound `Cc1nc(CCN)cc(N2CCC(O)(c3ccc(Cl)cc3)CC2)n1`, the INHIBITION is given as 91.7%.
Regarding `CCOC(=O)CN1C[C@@H]2OCCN(c3ncc(F)cn3)[C@@H]2C1`, the INHIBITION is -17.5%.
The value for `COc1ccc(C(C)NCc2ccsc2)cc1Cn1cccn1` (stereo unspecified) was 73.1%; that for `c1coc(CN2CC[C@@H]3O[C@@H](COCc4ccncc4)CC[C@@H]32)c1` was -70.4%.
The value for `Cc1nc(CC(=O)N(CCN2CCOCC2)Cc2ccco2)c(C)s1` was -135%; that for `Cc1ccc2[nH]c([C@H]3CCN(CC4CCCCC4)C3)nc2c1` was 74.7%.
The value for `CCc1cccnc1NCc1cnc(N2CCOCC2)nc1` was -53.7%; that for `CCc1ncc(CN2CCC3(CCCN(CC4CCC4)C3)C2)cn1` (stereo unspecified) was 8.28%; that for `CC(C)CN1C[C@@H]2C[C@H](C(=O)NCc3cccnc3)[C@H](C1)O2` was -83.7%.
Regarding `O=S(=O)(C1CC1)N1CCC2(CCCN(Cc3ccccn3)C2)C1` (stereo unspecified), the INHIBITION was 12.2%.
On to `c1cncc(O[C@@H]2CC[C@H]3[C@H]2OCCN3C2CCCC2)c1`, for which the INHIBITION is -118%.
The value for `CC(C)c1ncc(Cl)c(C(=O)N2CCN3CCCCC3C2)n1` (stereo unspecified) was -158%; that for `COCCN1C[C@@H]2OCCN(c3ccnc(N(C)C)n3)[C@@H]2C1` was -31.1%.
For the compound `CCN1CCN(Cc2nc(C)no2)CC1`, the INHIBITION was determined as -11.7%.
The figure for `CC(C)[C@@H]1CN(C(=O)C2(c3ccccc3)CCN(C)CC2)C[C@H]1C(=O)O` is -65.7%.
Turning to `CCC1CNCc2cc3c(OC)ccc(OC)c3nc2O1` (stereo unspecified), the INHIBITION came to -11%.
The figure for `c1cncc(N2CCCC3(CN(Cc4cccs4)CCO3)C2)c1` (stereo unspecified) is -22.7%.
Consider `N#Cc1cccc(CN2CCO[C@@H]3CNC[C@@H]32)c1`, for which the INHIBITION is listed as -52.7%.
The figure for `CN1CCN(Cc2ccc(F)cc2)Cc2cccnc21` is -5.74%.
The figure for `Cc1nc(-c2cc(Cl)c3c(c2)CC(CN)O3)c[nH]1` (stereo unspecified) is 83.7%; for `OCCN1CCC(CNCc2ccc(N3CCCCC3)cc2)CC1` it is 91.9%; for `CC(C)CN1CCC2(CC(C(=O)NCc3cccnc3)=NO2)C1` (stereo unspecified) it is -53.1%.
The value for `Cc1ccc(N2CCO[C@H]3CN(Cc4nccs4)C[C@H]32)nn1` was -168%; that for `COc1cc(C2SCC(=O)Nc3ccsc32)cc(OC)c1OC` (stereo unspecified) was -0.914%; that for `Cc1ccc(CN2CCO[C@@H]3[C@@H](OCc4cccnc4)CC[C@@H]32)o1` was -89.9%.
`CC(C)N1CCO[C@H]2CN(C(=O)c3ccncc3F)C[C@H]21`: the INHIBITION was -88.4%.
With `NCCn1nc(C2CCN(Cc3ccccc3Cl)C2)c2nccnc21` (stereo unspecified), the INHIBITION came to 80.1%.
Regarding `COCC(=O)NC(C)Cc1cccc(OC)c1` (stereo unspecified), the INHIBITION is on record as -118%.
The figure for `Cc1csc(CN2CC[C@H]3C[C@H](c4ccncn4)O[C@@H]3C2)n1` is -50.8%; for `CN1CCCC1c1ccc(N2CCOCC2)cn1` (stereo unspecified) it is -144%; for `CC(C)(C)n1cc(C(=O)NCCN2CCOCC2)c2cccnc21` it is -89.4%.
The figure for `Cc1cccc(CN2CC[C@H]3[C@H]2CCN3Cc2cnn(C)c2)n1` is -127%.
The value for `CC(C)NC(=O)c1ccc2c(c1)C1(CCN(C)CC1)C(=O)N2` was -37.9%; that for `COc1ccccc1CCN(C)Cc1nc(N)nc(N(C)C)n1` was 69.9%; that for `Cn1cc(CN2CCC[C@]3(C[C@@H](Oc4ccccn4)CO3)C2)cn1` was -29.6%.
Regarding `CCS(=O)(=O)N1CC[C@H](OC)[C@H]2CN(Cc3ccncc3)C[C@H]21`, the INHIBITION is on record as -64.4%.
The value for `Cc1ccc(CN2CCC3(CC2)CC3CN(C)Cc2cccnc2)o1` (stereo unspecified) was 70.8%; that for `c1cnc(N2CCOCC3(CCCN(Cc4cc[nH]n4)C3)C2)nc1` (stereo unspecified) was -63.1%; that for `Cc1ccc(-c2cn3c(n2)CO[C@@H](CNCc2nccn2C)C3)cc1` was 87.4%.
The value for `c1coc(-c2nc(CNC3CCC4(CCNCC4)CC3)no2)c1` was 73.4%; that for `Cn1c(CN2CCCCC2)cc(=O)c(O)c1CN1CCCCC1` was 81.8%; that for `Cc1ccc(N2CCC3(CN(CCO)CCC3(F)F)C2)nn1` (stereo unspecified) was -59.8%.
Turning to `CCN(C(C)c1cccc(O)c1)S(=O)(=O)c1cccnc1` (stereo unspecified), the INHIBITION was 76.6%.
For the compound `COCCN1CCCC12CCN(c1ncccn1)CC2`, the INHIBITION was found to be -0.324%.
On to `Cc1nc(C2(NCC(=O)NC(=O)NCc3cccs3)CCCCC2)no1`, for which the INHIBITION is reported as -111%.
The value for `COc1ccccc1CN1CCC(c2nn(CCN)c3nccnc23)C1` (stereo unspecified) was 75.5%.
The value for `Cc1nc(CN2CCCC2c2noc(C3CC3)n2)nc2ccccc12` (stereo unspecified) was 78.7%.
